Source: PubChem BioAssay
The full list was thinned out, with hits kept by preference.
Tg IFNy HTS – blocks Toxoplasma gondii growth in the presence of IFN-gamma | Toxoplasma gondii growth in IFN-gamma-treated host cells; hits give low values | AID 1259416 | activity change, negative = inhibition, % (test concentration not listed) | 69,000 compounds, 3.8% hits; in the data active means activity change below about -70%, passing the limit was not always enough;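 further: host cells are HeLa cells infected with Toxoplasma gondii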
Active calls of the source: *; i = inactive; ! = not active in a repeat.

SMILES	Tg IFNy HTS
CN1CC(=O)N(c2ccsc2)CC12CCN(C(=O)Nc1ccccc1F)C2 (stereo not given)	-101*
CCCc1c(-c2nc(-c3ccc(C(C)(C)C)cc3)no2)cnn1-c1ccccc1	-97*
Cc1cccc(NC(=O)N2CCC(c3nc(C(=O)N(C)C)c(C)o3)CC2)c1C	-13
CCOC(=O)C1(CC2CC2)CCN(C(=O)c2ccc(N3CCCCC3)cc2)CC1	-37
CN(CCN1CCCC1)CC1(O)CCCN(Cc2ccc(F)c(F)c2)C1=O (stereo not given)	-2
COCCN1C(=O)CCc2cc(NC(=O)c3cccc(C#N)c3)ccc21	66
COCc1nnc(NC(=O)C(C)Oc2ccc(Cl)cc2Cl)s1 (stereo not given)	11
Cc1oc(-c2ccc(C(=O)NC(C)Cc3ccco3)cc2)nc1CN1CCN(c2ccccc2)CC1 (stereo not given)	-54
O=C(Nc1ccc(F)cc1)N1C[C@@H]2N[C@H](C1)C2c1ccc(/C=C/c2ccccc2)cc1 (stereo not given in full)	-43
Cc1cccc(C)c1-c1c(-c2ccccc2)ncn1CCC(=O)N1CCCC1	5
Clc1nc2ccccc2c2[nH]c3ccccc3c12	-95*
O=C(Nc1ccccc1C(=O)Nc1cccc2ccccc12)Nc1cccc2ccccc12	135
NCc1n[nH]c(=O)n1-c1ccccc1-c1ccccc1	3
CCNC(=O)c1ccc(-n2cccn2)c(C#Cc2cccnc2)c1	13
COc1ncccc1-c1nn(C)c2ccc(C)cc12	7
CS(=O)(=O)N1CCCn2cnc(COCc3ccco3)c2C1	3
Cc1cccc(-c2nc(Cc3noc(-c4ccncc4)n3)c(C)o2)c1	7
COc1ccc(S(=O)(=O)N(C)C[C@H]2OCCCC[C@@H](C)Oc3ccc(NC(=O)Cc4ccccc4)cc3C(=O)N([C@@H](C)CO)C[C@H]2C)cc1	-102*
COc1ccccc1N1CCN(C(=O)C2CCCCC2)CC1	7
C[C@H]1CN([C@@H](C)CO)C(=O)c2cc(C#CC3(O)CCCC3)cnc2O[C@@H]1CN(C)S(=O)(=O)c1cccc(F)c1	-112*
Cc1cc(C)cc(C(=O)Nc2ccc(-c3nc(Cn4cccn4)c(C)o3)cc2)c1	14
Cc1ccc(-n2ncc3c(NCc4ccccc4)ncnc32)c(C)c1	-60
CCCC(=O)N1CCc2c([nH]c3ccccc23)C1c1ccc(SC)cc1 (stereo not given)	-24
O=C(N1CCC(n2cnc3cccnc32)CC1)N1c2ccccc2Sc2ccccc21	-11
CC(C)CCN1C[C@H]2[C@H](C(=O)Nc3ccccc3)CCS(=O)(=O)[C@H]2C1	-94*
SMILES	Tg IFNy HTS
CCSc1ncc(CN(C)Cc2n[nH]c3c2CCCC3)cn1	-54
COc1ccc(Nc2nc(-c3nnc(-c4cccc(C)c4)o3)nc3ccccc23)cc1OC	i
O=C(CN1CCCC1)N1CCc2ccccc21	-30
CN(C)CC(=O)N1CCC2(CC1)CN(C(=O)c1cscn1)C2	-20
Cc1nc(-c2ccc(F)cc2)sc1CCNC(=O)c1ccc(C(C)(C)C)cc1	-26
CC(NC(=O)c1cccc2ccnn12)c1cn2ncsc2n1 (stereo not given)	6
C[C@H]1CN([C@@H](C)CO)C(=O)Cc2cc(NC(=O)C3CCCCC3)ccc2O[C@H]1CN(C)Cc1ccc(Cl)c(Cl)c1	-54
CC(Oc1ccccc1)C(=O)Nc1cc(C2=CCCN(C)C2)nn1C (stereo not given)	-11
Cc1ccc(Nc2nc(C(=O)NC3CCCCCC3)nc3ccccc23)cc1	-75*
CNCC(O)Cn1c(C)c(C)c2ccccc21 (stereo not given)	-3
COc1cncc(C(=O)Nc2ccc(Cl)cc2F)c1	-19
COCCN1C(=O)CCc2cc(NS(=O)(=O)c3ccc(Br)cc3)ccc21	7
CCN(CC)CC1CCN(c2ncc3ncnc(Nc4ccc(F)c(Cl)c4)c3n2)CC1	4
COc1ccccc1N1CCN(C(=O)c2cc(C(C)(C)C)oc2C)CC1	-108*
CCN(CCNc1nc(-c2ccc(OC)cc2)nc2ccccc12)Cc1ccccc1	-48
CCC(=O)N1CCCC(c2cc(C(F)(F)F)c3c(=O)n(C)c(=O)n(C)c3n2)C1 (stereo not given)	-79*
CC1=NOC(C(=O)Nc2nnc(CCOc3ccccc3Cl)s2)C1 (stereo not given)	-32
COc1ccc(-c2nc(Cc3noc(-c4ccccc4)n3)c(C)o2)cc1	-21
CN(c1ncccc1CNc1nc(Nc2ccc3c(c2)CC(=O)N3)ncc1C(F)(F)F)S(C)(=O)=O	-80*
CCCCOc1ccc2c(=O)c(-c3cc(C(=O)OC)oc3C)c(C(F)(F)F)oc2c1C	-108*
Cn1nc(CNC(=O)C2CCCN(C(N)=O)C2)c2c(Cl)cccc21 (stereo not given)	-2
COc1ccc2cc1Oc1ccc(cc1)C[C@H]1c3c(cc4c(c3Oc3cc5c(cc3OC)CCN(C)[C@@H]5C2)OCO4)CCN1C	-5
COc1cccc2cc(C(=O)Nc3cnn(Cc4cccc(F)c4)c3)c(C)nc12	2
O=C(CCN1Cc2ccccc2C1)N1CCOC2(CNCCOC2)C1 (stereo not given)	2
CCN1CCC2(CC1)OC(=O)C(C)=C2C(=O)Nc1ccc(N(CC)CC)cc1C	139
SMILES	Tg IFNy HTS
CN1CCN(c2ccc(C(=O)N3CCC(N4CCOCC4)CC3)cn2)CC1=O	82
CCCc1[nH]c(=O)cc2cc(OC)c(OC)cc12	-40
CCN1CCC(n2nccc2NC(=O)C(C)(C)Oc2cc(C)ccc2C(C)C)CC1	31
CN(C)C1CCN(C(=O)c2cc(-c3cnc(-c4cccc(F)c4)nc3)cn2C)CC1	-25
CCc1ccccc1NC(=O)NCC(c1cccnc1)c1c[nH]c2ccccc12 (stereo not given)	53
CN(C)S(=O)(=O)c1ccc(CNC(=O)c2cc(-c3ccc(F)cc3)no2)cc1	-12
CC(=O)Nc1ccc(-c2nccn2-c2ccc(-c3n[nH]c(C)n3)cc2)cc1	-1
CC(C)OC(=O)OCOP(=O)(CO[C@H](C)Cn1cnc2c(N)ncnc21)OCOC(=O)OC(C)C	-78*
CC(c1cccc(-c2ccc[nH]c2=O)c1)N1CCCC1 (stereo not given)	3
Cc1ccccc1-c1ccc2c(c1)O[C@@H](CN(C)C(=O)Nc1ccc(C(F)(F)F)cc1)[C@H](C)CN([C@@H](C)CO)S2(=O)=O	-100*
O=C(CCc1nc2ccc(Cl)cc2[nH]1)NCc1ccc2[nH]c(=O)[nH]c2c1	1
COc1ncccc1-c1cccc(-c2nnc(C)s2)c1	-94*
O=C(Nc1cccc(Cl)c1)N[C@H]1CC[C@H](CCn2cc(Cc3ccccc3)nn2)O[C@H]1CO	-40
Cc1nc(CN2CC[C@@H]3C[C@H](C(=O)NC(C)C)O[C@@H]3C2)cs1	4
CCN1c2cc(C)ccc2-n2cccc2C12CCN(S(=O)(=O)c1cccc(Cl)c1)CC2	-84*
CCCCNc1c(C(=O)OC)c(=O)[nH]c2c(Cl)cccc12	-23
CO[C@@H]1CN(C)C(=O)c2ccc(NC(=O)c3nc4ccccc4s3)cc2OC[C@@H](C)N(Cc2cccnc2)C[C@@H]1C	-112*
CN1C(=O)CCc2cc(NS(=O)(=O)Cc3cccc(Cl)c3)ccc21	23
Nc1ncn([C@@H]2O[C@H](CO)[C@@H](O)[C@H]2O)c(=O)n1	-41
CCn1c(=O)c(-c2nc(-c3ccc(F)cc3)no2)c(O)c2ccccc21	3
O=C(Cn1cccc1-c1nc(-c2ccc(Cl)cc2)cs1)N1CCC2(CC1)OCCO2	13
CC1CCN(c2ncc(CNc3ccc(OCC(=O)N4CCCCC4)cc3)cn2)CC1	-26
